Laboratory results taken from PubChem BioAssay AID588342 (National Center for Advancing Translational Sciences (NCATS), 2011).
Hit rate of the full screen: of about 360,000 compounds, about 25,000 (6.9%) were called active. Another 9% or so got no clear call; they are omitted. Shown is part of a subset that was picked to be rich in actives. A number with no mark means an inactive call. Calls follow the shape of the dose curve; as a rule, active = well fitted inhibition curve with a large enough effect; inconclusive = small, poorly fitted or top-dose-only effect; inactive = flat fitted curve, though single readings scatter.

target: Luciferin 4-monooxygenase (Photinus pyralis) (UniProt P08659); test: qHTS profiling assay for firefly luciferase inhibitor/activator using purifed enzyme and Km concentrations of substrates (counterscreen for miR-21 project); conditions: purified FLuc, luminescence inhibition; series mostly up to 57.5 µM; activity change, negative = inhibition: at the top concentration; also: nearly all actives have a fitted effect of over 55% in size;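 as to activity change, negative = inhibition: plate controls were vehicle for no effect and reference inhibitor for full effect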
Outline: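 Biochemical qHTS of compounds, final roughly 60 µM downward over six points, against 10 nM purified firefly luciferase using Km concentrations of substrates (10 uM D-luciferin, 10 uM ATP) in Tris acetate pH 7.5 buffer; luminescence output.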
Potency is read from the fitted curve at half-maximal effect.

Chain of Luciferin 4-monooxygenase (Photinus pyralis) (P08659 whole entry, looked up): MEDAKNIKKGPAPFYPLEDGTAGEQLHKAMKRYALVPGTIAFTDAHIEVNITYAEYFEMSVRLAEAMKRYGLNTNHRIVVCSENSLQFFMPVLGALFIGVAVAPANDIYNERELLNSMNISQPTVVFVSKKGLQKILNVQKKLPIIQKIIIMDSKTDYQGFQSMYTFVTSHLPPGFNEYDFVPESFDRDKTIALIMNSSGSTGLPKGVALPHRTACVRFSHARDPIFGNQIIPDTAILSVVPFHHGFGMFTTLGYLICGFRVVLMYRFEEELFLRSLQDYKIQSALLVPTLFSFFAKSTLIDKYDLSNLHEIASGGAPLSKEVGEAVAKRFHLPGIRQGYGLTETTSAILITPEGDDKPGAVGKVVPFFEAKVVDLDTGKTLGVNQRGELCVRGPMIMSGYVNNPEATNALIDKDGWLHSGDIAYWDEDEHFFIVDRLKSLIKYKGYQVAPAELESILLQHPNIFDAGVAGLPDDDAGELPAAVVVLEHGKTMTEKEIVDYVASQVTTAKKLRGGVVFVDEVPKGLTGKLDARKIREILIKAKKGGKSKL

Compound | activity change, negative = inhibition [%] | Potency
COc1ccc(C(=O)Cn2nnc(-c3ccc(N4CCOCC4)cc3)n2)cc1OC |  | 8.49 µM (active)
CCOc1ccc(Nc2oc(/C=C/c3ccc(F)cc3)nc2C#N)cc1 | -5.12 | 
CN(CC#CCC(c1ccccc1)c1ccccc1)C(C)(C)C | 0.573 | 
Cc1nnc(N2CCC(C(=O)Nc3ccc(F)cc3)CC2)c2nn(-c3ccc(Cl)cc3)c(C)c12 | 0.139 | 
O=C(Cn1c(=O)n(Cc2ccccc2)c(=O)c2sc3ccccc3c21)Nc1ccccc1F | 1.86 | 
CCCc1nc2ccccc2c(C(=O)OCC(=O)c2ccc3c(c2)NC(=O)CO3)c1CC | -0.523 | 
CCC(CC)C(=O)N1CCc2cc(OC)c(OC)cc2C1COc1ccc(F)cc1 (stereo not given) | -4.53 | 
Cc1ccc(C2=N/C(=C\c3ccc(OS(=O)(=O)c4ccc(C)cc4)cc3)C(=O)O2)cc1 | -0.259 | 
Cc1cc(F)ccc1NC1(c2ccccc2)C(=O)c2ccccc2C1=O | -12.8 | 
Cc1ccc(CCNC(=O)C2CCN(c3nnc(-n4cccc4CNc4ccc(C)cc4)s3)CC2)cc1 | -8.47 | 
Cc1cc(=O)n2[nH]c(-c3sccc3-n3c(C)ccc3C)cc2n1 | -15.7 | 
COc1ccc(N(CC(=O)Nc2cccc3ccccc23)S(C)(=O)=O)c(OC)c1 | -3.27 | 
CC(C)Nc1nnc(SCC(=O)c2c[nH]c3ccccc23)s1 | -11.3 | 
COc1ccc(S(=O)(=O)c2c(Nc3cccc(Cl)c3)sc(C(=O)c3ccccc3)c2N)cc1 | 0.0899 | 
Cc1oc2ccc(O)c(CN3CCC(C)CC3)c2c1C(=O)Nc1ccccc1 | -3.71 | 
Cc1nn(CC(=O)NCCc2ccccc2)c(=O)c2c1sc1ccccc12 | -0.483 | 
CC(=O)NC(=S)Nc1ccc(NC(=O)c2cccnc2)cc1 | -0.139 | 
O=C(NCCN1CCCC(O)C1)c1cc(COc2c(F)cccc2F)on1 (stereo not given) | -0.38 | 
Cc1nc2sccn2c(=O)c1S(=O)(=O)NCCc1ccccc1 | 5.93 | 
O=C(NCC1CCCO1)c1cc2c(s1)CCCC2 (stereo not given) |  | 12 µM (active)
CCNS(=O)(=O)c1ccc(NC(=O)CSc2nc(-c3ccco3)cc(C(F)(F)F)n2)cc1 | 2.67 | 
CCOc1ccc(C(C)NC(=O)CN2C(=O)NC3(CCCCC3)C2=O)cc1OCC (stereo not given) | -1.45 | 

Compound | activity change, negative = inhibition [%] | Potency
Cc1ccc(C)c(N2CCN(C(=O)CCc3c(C)nc4c(c3C)c(=O)n(C)c(=O)n4C)CC2)c1 | 2.81 | 
CCOC(=O)c1sc(NC(=O)C2CSC3(C)CCC(=O)N23)nc1C (stereo not given) | 0.346 | 
Cc1cccc(NC(=O)CSc2nnc(-c3ccco3)o2)c1 | 6.83 | 
CN(C)S(=O)(=O)c1ccc(C(=O)N(Cc2cccnc2)c2nc3c(F)cc(F)cc3s2)cc1 | -2.45 | 
COc1c(C=O)c(CCN(C)C(=O)c2ccc(F)cc2)cc2c1OCO2 | 1.83 | 
CCN(CC)S(=O)(=O)c1ccc(N2CCOCC2)c(NC(=O)C2CSC3(C)CCC(=O)N23)c1 (stereo not given) | -0.501 | 
Cc1ccc(S(=O)(=O)N2CCc3cc(C(=O)Nc4ccc(Cl)cc4C)ccc32)cc1 | -0.133 | 
CCOC(=O)N1CCN(C(=O)COC(=O)c2cccc(S(C)(=O)=O)c2)CC1 | -1.79 | 
C/C(=N\NC(=O)c1cccnc1)c1ccc(-n2ccnc2)cc1 | -5.01 | 
CCCC(=O)N1CCN(c2nc3c(OC)ccc(C)c3s2)CC1 | -13.8 | 
Cc1ccc(NC(=O)c2ccc(Oc3ncccn3)cc2)cc1 |  | 15.1 µM (active)
COc1cccc(COc2ccc(N(C)S(=O)(=O)c3ccccc3)cc2)c1 | 2.39 | 
c1ccc(CN2CCC(N=C3NN=C(c4ccc5c(c4)OCCO5)CS3)CC2)cc1 | -19.4 | 
COc1ccc(S(=O)(=O)NC(C)c2ccccc2)cc1C(=O)N1CCCCC1 (stereo not given) |  | 1.69 µM (active)
Cc1cc(C(F)(F)F)n2ncc(-c3ccccc3)c2n1 | 2.87 | 
Cc1ccc(OCC(=O)OCc2cc(=O)n3nc(C4CC4)sc3n2)cc1 | -5.96 | 
CCN1C(=O)/C(=C2\SC(N3CCCCC3)=NC2=O)c2ccccc21 |  | 3.38 µM (active)
CCNC(=O)c1cccc(NC(=O)C2CC(=O)N(CCc3ccccc3)C2)c1 (stereo not given) | -1.73 | 
Cc1ccc(C)c(C(C)NC(=O)C2CCCO2)c1 (stereo not given) | -0.0636 | 
COc1ccc(N(Cc2ccccc2)S(=O)(=O)c2cccc(C(=O)O)c2)cc1 | 1.17 | 
CCOc1cc(CNC(=O)c2sc3ncnc(N(C)C4CCCCC4)c3c2C)ccc1OC | -12.1 | 
O=C(Cn1cc(/C=N/NC(=O)c2cccc(C(F)(F)F)c2)c2ccccc21)Nc1ccc(F)cc1 | 0.0534 | 

Compound | activity change, negative = inhibition [%] | Potency
CCN(CC(=O)Nc1ccc(OC)cc1)C(=O)CSCc1ccc(C)cc1 | -1.05 | 
COc1ccc(C(=O)NNC(=S)NC(=O)c2ccccc2)cc1 | -0.103 | 
Cc1nc(CNS(=O)(=O)c2ccc(Oc3ccccc3)cc2)cs1 | -1.6 | 
Cc1cccc[n+]1CC(=O)c1ccccc1 | -0.244 | 
Cc1c(C)n(Cc2ccc(Cl)cc2)c2ccc(C(=O)NCCc3ccc(S(N)(=O)=O)cc3)cc12 | -12 | 
Cc1cccc(C2=N/C(=C/c3cccs3)C(=O)O2)c1 |  | 2.69 µM (active)
COc1ccc2c(c1)c(N1CCCC1=O)c(C(=O)Nc1ccccc1C(F)(F)F)n2C | -1.46 | 
CC(=O)Nc1ccc(S(=O)(=O)N2CCn3cccc3C2C)cc1 (stereo not given) | -1.34 | 
COc1cc(/C=N/Nc2nn3cnnc3c3ccccc23)cc(OC)c1OC |  | 0.953 µM (active)
COc1ccc(C(=O)CCc2ccccc2O)c(OC)c1 |  | 12 µM (active)
CS(=O)(=O)Nc1cccc(-c2cn3ccccc3n2)c1 |  | 23.9 µM (active)
Nc1nnn(CC(=O)N/N=C/c2ccc(O)cc2)n1 | -1.83 | 
O=C(N/N=C/c1ccc2c(c1)OCO2)c1ccc(Cn2cc([N+](=O)[O-])cn2)o1 |  | 6.75 µM (active)
Nc1c(-c2ccc(F)cc2)cnn1C1CCS(=O)(=O)C1 (stereo not given) | 0.904 | 
COc1cccc(-c2nc(S(=O)(=O)c3ccc(C)cc3)c(NCc3ccccc3)o2)c1 | 3.23 | 
CC(=O)NCCc1nc2cc(NC(=O)c3ccccc3)ccc2n1C |  | 16.9 µM (active)
COc1cc(C(=O)Nc2ncccc2C)ccc1OCC(=O)N1CCOCC1 | 3.05 | 
CC(C)Cc1nc(Nc2ccc(S(=O)(=O)N3CCCC3)cc2)c2nnn(Cc3ccccc3)c2n1 | -0.534 | 
CC(C)NC(=O)NCCCCCCS(C)=O (stereo not given) | -2.89 | 
Cc1cccc2c(=O)cc(CSc3ccccc3NC(=O)C(C)C)[nH]c12 | -4.14 | 
O=C(Nc1ccccc1C(=O)NCC1CCCO1)c1ccccc1F (stereo not given) | -2.21 | 
